The supplement of paper PMC11417369
± gives the standard deviation of the averaged measurements. Over roughly 25,000 sequences, “ln(normalized median fluorescence intensity)” has its median near 8.6; the highest 2% begin near 10. The sample holds the highest values, similar sequences and a random draw of the others, so the mix is not that of the screen.

The sequences below were run on PfAP2-EXP AP2 domain (GST-tagged) (assay: gcPBM binding intensity (ln(normalized median fluorescence intensity)); higher = stronger DNA binding).
Summary of the method: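 Binding intensity values are the highest Masliner-normalised natural-log median intensity among replicate spots of either probe orientation. The binding step lasted 1 h in 1× PBS with 1% milk, 0.2 mg/ml BSA, 0.5% salmon testes DNA and 0.03% Triton X-100, using GST-tagged P. falciparum DNA-binding domains expressed in E. coli on an Agilent 4 × 180k array of primer-extended double-stranded 36-bp intergenic genomic probes plus negative controls. Alexa488 anti-GST antibody and a 488 nm scan detected bound protein.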

Sequence	gcPBM binding intensity (ln)
TAATTTCTTATGTATTGTACATATAATATATGATAT [XGTACX_site4898]	8.52 ± 0.41
TGTACAAATATGTACACACACACATATATATATATA [CACACA_site584]	9.95 ± 0.31
TATATAAACCCGTACACACACATATATGTATATATA [CACACA_site3507]	8.91 ± 0.25
TAAAAAATTAATAAAGTGCATAAATATTACAATATT	8.32 ± 0.18
TTTTTTTTTTTTTTTTTTTATGTATACATATTTATA [TGCATGCA_negctrl_site234]	8.28 ± 0.43
AAAAGCACAAAAAATACACACACAAAAAATAAAAAA [CACACA_site8545]	8.5 ± 0.57
TAGATACATAAACACACACACACATACATATATACA [CACACA_site9139]	8.68 ± 0.6
TGTCATTTAATTTTTTGTACGAAAAAAACATATAAA [XGTACX_site4952]	8.6 ± 0.24
AATATATAAACACGTACACACACATATATGTATATA [CACACA_site9168]	8.73 ± 0.43
AACGAAATCATCAAGTGTACTAGTTTATTATTAATA [XGTACX_site6161]	8.38 ± 0.42
ATTTTAAATTAAATTACACACTACGAATAATATATT [CACACA_site4016]	8.43 ± 0.42
ACTAGTAAATTTATATGTACATATATATATATATAG [XGTACX_site2502]	8.68 ± 0.24
TTTTGATATAAAAAAAGTACATTAATAATATTAATT [XGTACX_site4248]	8.29 ± 0.37
TGCATTTTCCTATTTGCATGCAATTAAAATATAGAA [TGCATGCA_site862]	10.2 ± 0.24
TGCAATTGTAAAGGCGCACACATATATATATATATA [CACACA_site4894]	10.1 ± 0.34
AAAAGGATTTTTTATACACACACTAACTAATGTATA [CACACA_site2356]	8.23 ± 0.43
ATATATATATATAATAGTACATATATTTTGAAAGAT [XGTACX_site5800]	9.75 ± 0.27
ATACACTAGAAAATTTTATAGTATTATTAATGTTAA [GTGCAC_negctrl_site101]	8.19 ± 0.42
TTTTCCTTATATTATGCATGCAGGGTTTGACATTAT [TGCATGCA_site826]	10.3 ± 0.34
TTCAAAATATATATTTGTACATATAGGATCTTTTTC [XGTACX_site4500]	8.41 ± 0.45
TATATATTAAAACACACACACATATATATATATATA [CACACA_site3787]	10 ± 0.38
AAGCATAAAGTATATAGTACATATATATATATATAT [XGTACX_site2945]	10.2 ± 0.26
TCACATACATTACTTACACACCATATTAAGATATAC [CACACA_site4415]	8.68 ± 0.43
TTTATAATAAAATTTTTACACACTTTAAAAAAAAAA [CACACA_site8070]	8.07 ± 0.37
TATTATGTTATATATTGTACATGTTTATTGAAACAA [XGTACX_site5605]	8.66 ± 0.21

Sequence	gcPBM binding intensity (ln)
TCTTATCATTTTAAATCACACACATATATATATATA [CACACA_site8925]	10.2 ± 0.16
AAGTAATACAACACGCACATATATATATATATATAT [GTGCAC_negctrl_site89]	10.3 ± 0.3
TTTTTTTTTTTTGAAGTGCATTACTTTTTTTGTATT [GTGCAC_site9811]	8.5 ± 0.23
AAATATTACCATGTGAAAATTTTACTGCAACATGAA [TGCATGCA_negctrl_site609]	8.71 ± 0.38
ACAAAATAAAACATCTGTACATATTATTATTATAAG [XGTACX_site4802]	8.34 ± 0.35
TATATATATATATATACACACTATATAATTCAAACA [CACACA_site4712]	10.1 ± 0.33
TATAATAAAATATTTTGTACGTATATTTTAATATTT [XGTACX_site2582]	8.32 ± 0.45
TATATATATATATACACATGCAAAAATTTTTAATTT [TGCATGCA_site82]	10.2 ± 0.35
GATCACTGAATAAAGGCACACATCTGACTAATTTTT [CACACA_site66]	8.36 ± 0.39
TATATATATATATATACACACATACATATATATATT [CACACA_site8185]	10.1 ± 0.4
TCATTTTATTTTTTCACACACACATATATATATATA [CACACA_site3333]	10.1 ± 0.33
TAAATATATATATAAGTGCATTATATATATATATAA	8.58 ± 0.028
TATAATATATACAAATGTACATATATATATATATAT [XGTACX_site4559]	10.2 ± 0.42
AAAGTAAAAGAAAGCACACACACATGGATTTATGTA [CACACA_site5997]	8.53 ± 0.49
CGCATACACGGACACACACACACATATATATATATA [CACACA_site4520]	10.1 ± 0.34
TAATTTTTATGAAGAAGTACAAAATCTACTATCATA [XGTACX_site4985]	7.99 ± 0.38
TATGAATGGTTAAGTACACACATATTAATATATGTA [CACACA_site3490]	8.49 ± 0.45
TTTCTATTACGAACGTGTACATACATTATTCTTAAA [XGTACX_site5816]	8.88 ± 0.26
ACTAATTACTATAAAACACACATATATATATATATA [CACACA_site2591]	10.2 ± 0.29
ACTAATAAAGGTGTAATACACACTATAAAAAGGAAT [CACACA_site1124]	8.88 ± 0.57
AGAATAAAAAGGAACACACACACACGCATATAAATA [CACACA_site7659]	9.01 ± 0.55
TATTAATTATATTTATGTACATAATCATATTATTAT [XGTACX_site7938]	8.55 ± 0.35
AAAAAAAAATTAAAAACACACATATAAATAAATATA [CACACA_site6845]	8.48 ± 0.48
TAAAAAAAAACATATACACACAAAAACGTACACATA [CACACA_site1354]	8.86 ± 0.36
AAAAAAAAATTAAAATGTACACATAAAAAAAAAAAA [XGTACX_site794]	8.64 ± 0.42

Sequence	gcPBM binding intensity (ln)
AACACACACATATATATATATATATATATATATATA [GTGCAC_negctrl_site573]	10 ± 0.47
TATACAGACAGACACACACACATATATATATATATA [CACACA_site1734]	10.1 ± 0.42
AGTAGTCTGGAGAAGAGTACACAGTATCTGGTAGCT [XGTACX_site2042]	8.48 ± 0.47
GTAAGAAACAGACACACACACATATAAATATAAATA [CACACA_site6515]	8.77 ± 0.64
AGATATATTTTTTAAATTTAAAAATTATAAAATTTA [CACACA_negctrl_site533]	8.07 ± 0.42
ATGTAGAATTGTAAATGTACATGAAACACATATTCA [XGTACX_site3436]	8.79 ± 0.34
AATATTTTCTGTAATACTTCTTTTCAATTTATTTCG [CACACA_negctrl_site1390]	8.76 ± 0.45
TAAAAAATAAGATATACACACATATATATATATATA [CACACA_site2324]	10.2 ± 0.42
AATATAATATACATATGTACATATATATATATATAT [XGTACX_site8218]	10 ± 0.32
TATATATACATATACACACACACACCCATATATATA [CACACA_site2246]	8.84 ± 0.39
TATGATTTTTATATATGTACGTATGGTGTTTTACAA [XGTACX_site6100]	8.8 ± 0.42
TATTGTTATGTCGTTATTAACTTTCTTTAATTAATT [CACACA_negctrl_site174]	8.95 ± 0.29
ATATATAATCATCACACATGCAGCCCTGATGAAAAA [TGCATGCA_site687]	8.77 ± 0.38
AGTTTTTATTAAAACAAAATTTAATTATAACGTTGA [XGTACX_negctrl_site298]	8.08 ± 0.3
AAAAAAAAAACACACACATGCACATCATATTATATA [TGCATGCA_site133]	8.72 ± 0.54
AAAAAAAAAAAATACACACACATATATATATATATA [CACACA_site2224]	10.2 ± 0.23
TATAATATAAAATATGCACACATTGGAATGGGAGAA [CACACA_site3746]	8.97 ± 0.35
AATCATTAAAGCATAATGTTTATGATCAATATGAAA [CACACA_negctrl_site887]	8.27 ± 0.33
AAATAAAAAGTAAAGCGTACAAATGATCAAATAATA [XGTACX_site7898]	9.04 ± 0.53
ATATATATATATATATGTACATATATACATATATGT [XGTACX_site1521]	10 ± 0.49
AAAGTTGTTACGAACATACACACGAACATACTCACG [CACACA_site604]	8.7 ± 0.69
TATATATATACATACATACACACATATATATATATA [CACACA_site4109]	10.1 ± 0.67
GGTTAGACGAAATATACATGCAATGGAAAATAAGTT [TGCATGCA_site23]	9.42 ± 0.24
ATATTTTTTTTCTACACACATACAAATATATATTAT [CACACA_site2359]	8.97 ± 0.46
AAATAATATATGAATGCACACAGTAAAAATTAAAGA [CACACA_site2252]	8.94 ± 0.35

Sequence	gcPBM binding intensity (ln)
TATATATATATACATACATGCATATATATATATATA [TGCATGCA_site513]	10.2 ± 0.54
AAAAAAAAAAAGCACACACACATATGCGTATATATA [CACACA_site954]	8.49 ± 0.57
ATATATATATATATATGTACACAGGACAATAATCCT [XGTACX_site6383]	10.2 ± 0.33
AAAAAATGGATGATCACACACTTCATAAAAATTGCA [CACACA_site5256]	8.46 ± 0.49
TCTTTATTATTCGCCACACACATATAAATATAAATA [CACACA_site7441]	8.88 ± 0.38
CACAAGAAAATTCACACACACACATATATATATATA [CACACA_site3880]	10.1 ± 0.27
TTGTTAATATATATATGTACTTATTTATTTATTTAT [XGTACX_site2274]	8.51 ± 0.35
AACAATTAGAATAACGCATGCATTTATAATATAGAA [TGCATGCA_site595]	9.52 ± 0.071
ATATATATATATATATGTACATATATCTACATATAT [XGTACX_site7588]	10.2 ± 0.14
AAAAAAAAAAAATATACACACACATATATATATATA [CACACA_site9123]	10 ± 0.45
TATATACATTTATGTACACACACATATATGTATATT [CACACA_site8971]	8.59 ± 0.34
ATTATATATAAACACACACACATGCATGCACATATA [CACACA_site4237]	10 ± 0.26
ATAAAAAAAAGACACACACACATATATATATATATA [CACACA_site3073]	10 ± 0.33
ATATATATATATATATGTACATATTTTTAATTATAA [XGTACX_site7444]	9.86 ± 0.13
AAAACATTGTTTATGTGTACATAATTATATTTACAA [XGTACX_site6926]	8.45 ± 0.39
AATATAATATAAGGATCACACACAAACACCCATATA [CACACA_site8084]	8.91 ± 0.61
TTTTTGTTTTTGTTTTGTACTCATACATACTATCAT [XGTACX_site4210]	8.99 ± 0.44
ATAAAAAAATCAGACACACACACGTAAACACATACA [CACACA_site5529]	8.76 ± 0.57
GCATCCCTTTTTATGTGTACATACAAAGGCAATTAC [XGTACX_site6977]	8.86 ± 0.33
AAAATTAATAAATAAACACACATATATATATATATA [CACACA_site2598]	10.1 ± 0.44
TTCCCCCCCAGACACACACACACATACATACCACAT [CACACA_site2305]	10.5 ± 0.24
TACAAAAGCGATACGGCACACATTTCCTGTTTAAAT [CACACA_site2746]	8.74 ± 0.33
AATATAACTTAGAATTGTACATAAAAAAAAATATAT [XGTACX_site3313]	8.68 ± 0.35
